Laboratory results from PubChem BioAssay (NCI).
About 83,000 compounds went through this panel and 20% of them were active in at least one assay; those are over-represented in the sample as a whole.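 Treatment: one concentration, 48 hours, 96-well format. Scoring: percent growth, with anything below 10 considered active.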 Active and inactive are the calls of the source.

What was measured:
Assay in all cases: NCI-60 one-dose screen, 48 h (100 = growth as untreated, 0 = no growth, -100 = all killed)
SR leukemia = details: 10 µM unless noted
RPMI-8226 leukemia = details: 10 µM unless noted
OVCAR-8 ovarian = details: 10 µM unless noted
OVCAR-5 ovarian = details: 10 µM unless noted
OVCAR-4 ovarian = details: 10 µM unless noted
SK-OV-3 ovarian = details: 10 µM unless noted
IGROV1 ovarian = details: 10 µM unless noted
OVCAR-3 ovarian = details: 10 µM unless noted
HS 578T breast = details: 10 µM

Measured: growth

Nc1c(C(=O)Nc2cccc(Cl)c2)sc2ncc(Br)cc12
inactive: SR leukemia 71.7% | RPMI-8226 leukemia 71.3% | OVCAR-8 ovarian 87.1% | OVCAR-5 ovarian 84.1% | SK-OV-3 ovarian 61% | IGROV1 ovarian 70% | OVCAR-3 ovarian 54.5%
active: OVCAR-4 ovarian 9.2%

CCCN(CCC)CC(O)COc1ccccc1C(=O)Nc1ccccc1 (configuration not stated)
inactive: SR leukemia 28.7% | RPMI-8226 leukemia 71.4% | OVCAR-8 ovarian 84.3% | OVCAR-5 ovarian 115% | OVCAR-4 ovarian 85% | SK-OV-3 ovarian 67.4% | IGROV1 ovarian 113% | OVCAR-3 ovarian 50.3% | HS 578T breast 80.9%

CC(C)N=C1CCCC1C(=S)SSC(=S)C1CCCC1=NC(C)C (configuration not stated)
inactive: SR leukemia 47.7% | RPMI-8226 leukemia 59.5% | OVCAR-8 ovarian 61.7% | OVCAR-5 ovarian 93.9% | OVCAR-4 ovarian 53.8% | SK-OV-3 ovarian 110% | IGROV1 ovarian 52.8% | OVCAR-3 ovarian 44.8% | HS 578T breast 75.9%

COc1ccc(-c2nc3ccc(Cc4ccc5nc(-c6ccc(OC)cc6)[nH]c5c4)cc3[nH]2)cc1
inactive: SR leukemia 38.8% | RPMI-8226 leukemia 18.5% | OVCAR-8 ovarian 15.1% | OVCAR-5 ovarian 91.2% | OVCAR-4 ovarian 11.4% | SK-OV-3 ovarian 97.3% | HS 578T breast 73.1%
active: IGROV1 ovarian -16.9% | OVCAR-3 ovarian -21.9%

Cc1nc2ccc(Nc3nc(N4CCOCC4)nc(N4CCN(C)CC4)n3)cc2n1Cc1ccccc1
inactive: SR leukemia 24.9% | RPMI-8226 leukemia 65.4% | OVCAR-8 ovarian 93.6% | OVCAR-5 ovarian 101% | OVCAR-4 ovarian 112% | SK-OV-3 ovarian 96.2% | IGROV1 ovarian 98.2% | OVCAR-3 ovarian 94.7% | HS 578T breast 69.3%

Clc1ccc(-c2nc(Br)cn3ccnc23)cc1
inactive: SR leukemia 92.2% | RPMI-8226 leukemia 93.4% | OVCAR-8 ovarian 86.8% | OVCAR-5 ovarian 90.4% | OVCAR-4 ovarian 112% | SK-OV-3 ovarian 88.5% | IGROV1 ovarian 74.3% | OVCAR-3 ovarian 82.8% | HS 578T breast 91.3%

CC1CCN(Cc2ccc(NC(=O)c3cc4ccc5cccnc5c4[nH]3)cc2)CC1
active: SR leukemia 2.01% | OVCAR-3 ovarian -14.3%
inactive: RPMI-8226 leukemia 19.8% | OVCAR-8 ovarian 34.1% | OVCAR-5 ovarian 51.8% | OVCAR-4 ovarian 66.5% | SK-OV-3 ovarian 12.7% | IGROV1 ovarian 46.7% | HS 578T breast 33.7%

COc1cc(C2CC(c3ccc(Nc4ccnc5cc(Cl)ccc45)cc3)=NN2c2ccccc2)cc(OC)c1OC (configuration not stated)
inactive: SR leukemia 24.8% | RPMI-8226 leukemia 49.7% | OVCAR-8 ovarian 81.2% | OVCAR-5 ovarian 86.4% | OVCAR-4 ovarian 123% | SK-OV-3 ovarian 90.3% | IGROV1 ovarian 106% | OVCAR-3 ovarian 86.7% | HS 578T breast 72.4%

Cc1cc(C)cc(Nc2cc(C)nc3nc(C(F)(F)F)nn23)c1
inactive: SR leukemia 29.6% | RPMI-8226 leukemia 40% | OVCAR-8 ovarian 17.5% | OVCAR-5 ovarian 63.3% | OVCAR-4 ovarian 37.3% | SK-OV-3 ovarian 47.8% | IGROV1 ovarian 21.6% | HS 578T breast 71.7%
active: OVCAR-3 ovarian 8.97%

CCc1ccc(-c2ccc(NC3CCCCCC3)nn2)cc1S(N)(=O)=O
inactive: SR leukemia 103% | RPMI-8226 leukemia 99.4% | OVCAR-8 ovarian 102% | OVCAR-5 ovarian 97.5% | OVCAR-4 ovarian 102% | SK-OV-3 ovarian 105% | IGROV1 ovarian 110% | OVCAR-3 ovarian 117%

CC(=O)c1ccc(-n2c(-c3cc(-c4ccsc4)n[nH]3)n[nH]c2=S)cc1
inactive: SR leukemia 94% | RPMI-8226 leukemia 101% | OVCAR-8 ovarian 98.9% | OVCAR-5 ovarian 97.8% | OVCAR-4 ovarian 105% | SK-OV-3 ovarian 104% | IGROV1 ovarian 107% | OVCAR-3 ovarian 113%

O=C(NCC(c1ccsc1)N1CCCCCC1)c1ccc(C(F)(F)F)cc1 (configuration not stated)
inactive: SR leukemia 85.8% | RPMI-8226 leukemia 88.8% | OVCAR-8 ovarian 102% | OVCAR-5 ovarian 106% | OVCAR-4 ovarian 94.6% | SK-OV-3 ovarian 109% | IGROV1 ovarian 96.8% | OVCAR-3 ovarian 103% | HS 578T breast 102%

CCc1ccc(Nc2cc(C)c3ccc(O)cc3n2)cc1
inactive: SR leukemia 43.9% | RPMI-8226 leukemia 29.9% | OVCAR-8 ovarian 80% | OVCAR-5 ovarian 83.7% | OVCAR-4 ovarian 75.7% | SK-OV-3 ovarian 90.1% | IGROV1 ovarian 53.8% | OVCAR-3 ovarian 81% | HS 578T breast 87.6%

COc1cccc(NC(=O)[C@H](C(C)C)n2c(=O)[nH]c3ccccc3c2=O)c1
inactive: SR leukemia 95.8% | RPMI-8226 leukemia 98.6% | OVCAR-8 ovarian 96.9% | OVCAR-5 ovarian 108% | OVCAR-4 ovarian 105% | SK-OV-3 ovarian 101% | IGROV1 ovarian 113% | OVCAR-3 ovarian 109% | HS 578T breast 110%

Cc1cc(NC(=O)C2c3ccccc3C(=O)N(CC(C)C)C2c2cccs2)no1 (configuration not stated)
inactive: OVCAR-5 ovarian 31.5% | SK-OV-3 ovarian 94.7% | IGROV1 ovarian 16.2% | HS 578T breast 67.7%
active: SR leukemia 7.23% | RPMI-8226 leukemia 3.73% | OVCAR-8 ovarian 3.68% | OVCAR-4 ovarian -8.84% | OVCAR-3 ovarian -53.6%
